# Measured values as given in PubChem BioAssay (NCI).
# The panel holds about 83,000 compounds, 20% with a hit somewhere; the sample as a whole holds those more often.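 The endpoint reported here, percent growth, reads 100 for growth as untreated, 0 for no net growth and -100 for all cells dead.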 Values without a mark were called inactive. Active and inactive are the calls of the source. Rule for the calls: active = growth percent below 10; inactive = the rest.
# Key:
# Assay in all cases: NCI-60 one-dose screen, 48 h (100 = growth as untreated, 0 = no growth, -100 = all killed)
# Settings in all cases: 10 µM unless noted
# [1] = tested on: NCI-H23 lung
# [2] = tested on: NCI-H226 lung
# [3] = tested on: NCI-H322M lung
# [4] = tested on: HOP-62 NSCLC
# [5] = tested on: NCI-H460 lung
# [6] = tested on: HOP-92 NSCLC
# [7] = tested on: NCI-H522 lung
# [8] = tested on: A549/ATCC NSCLC
# [9] = tested on: 786-0 renal
# [10] = tested on: COLO 205 colon
# [11] = tested on: DU-145 prostate
# [12] = tested on: K-562 leukemia
# [13] = tested on: MALME-3M melanoma
# [14] = tested on: MDA-MB-231 breast
# [15] = tested on: RXF 393 renal
# [16] = tested on: SF-268 CNS
# [17] = tested on: SF-295 CNS
# [18] = tested on: SF-539 CNS
# [19] = tested on: UACC-257 melanoma
# [20] = tested on: M14 melanoma
SMILES,growth [1],growth [2],growth [3],growth [4],growth [5],growth [6],growth [7],growth [8],growth [9],growth [10],growth [11],growth [12],growth [13],growth [14],growth [15],growth [16],growth [17],growth [18],growth [19],growth [20]
O=C(O)C1C(C(=O)O)C2(Cl)C(Cl)=C(Cl)C1(Cl)C2(Cl)Cl.[Hg] (stereo unspecified),90.7%,106%,107%,103%,98.8%,127%,-50.2% (active),85%,88%,103%,96.7%,15.1%,69.5%,86.4%,123%,97.5%,95.2%,102%,74.7%,80.2%
COc1cc(/C=C/[N+](=O)[O-])c([N+](=O)[O-])cc1OC,79.6%,16.1%,110%,81.1%,76.1%,94.2%,-89.9% (active),78%,-30.7% (active),-52.7% (active),38.6%,10.9%,11.7%,-12.1% (active),-92.9% (active),48.3%,107%,-32.4% (active),65.7%,7.35% (active)
COc1cc2c(cc1OCc1ccccc1)C(CC(C)C)=[N+](C)CC2,56.4%,81.2%,97.8%,88.2%,92.1%,77.7%,66.3%,61%,95.6%,56.9%,93.6%,67.2%,85%,93%,93.9%,67.5%,68.2%,76.7%,50%,99.1%
CC(C)=CCC[C@H](C(=O)O)[C@@H]1CC[C@]2(C)C3=C(CC[C@@]12C)[C@@]1(C)CC[C@H](O)C(C)(C)[C@@H]1CC3,106%,109%,84.2%,97.3%,109%,101%,60.8%,81.8%,92%,120%,110%,70.4%,106%,103%,104%,101%,94.6%,93.2%,88.9%,85.9%
CC[CH2][Sn]([Cl])([Cl])[CH2]CC,76.9%,86.4%,131%,82.4%,107%,110%,-87.2% (active),99.3%,73.8%,44.2%,106%,30.6%,21%,81.6%,51.1%,83.2%,96.1%,80.4%,67%,83.4%
CC1=C(CCCNS(C)(=O)=O)C2=C(C)C3(CC3)[C@@](C)(O)C(=O)C2=C1,-35.1% (active),-44% (active),-3.8% (active),-20.5% (active),1% (active),-25.7% (active),6.89% (active),2.7% (active),-17.6% (active),-61% (active),4.13% (active),106%,-63.1% (active),-3.41% (active),-75.6% (active),8.41% (active),2.69% (active),-38.6% (active),,-51.3% (active)
CC1CCCC(C[N+](C)(C)C)C1=O (stereo unspecified),109%,95.4%,77.2%,106%,117%,83.8%,98.7%,104%,112%,118%,115%,88.3%,76.5%,104%,112%,112%,,94.2%,112%,101%
CCCCCC1(CCBr)C(=O)NC(=O)NC1=O,109%,104%,118%,107%,108%,85.1%,100%,98.3%,95.9%,110%,109%,94.1%,108%,107%,107%,,,96.6%,91%,112%
